Data as given in the supplement of paper PMC10515830.
Structures can show the parent of a compound that is named as a salt.

Tests used:
Details in all cases: 10 µM; exposure time 6 h
[1] = test system: Danio rerio larvae (5 dpf); assay: difference in excitability vs DMSO (percentage points); higher = more excitable than DMSO
Summary of the method: (§1)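 Wild-type 5 dpf zebrafish larvae in 96-well plates were given 100 µL egg water containing library compound at 10 µM final for 6 h. After 3 h of exposure, plates at 28.5 ℃ were photographed every 6 s during a 3-h programme of moving lines and 100 ms, 400Hz tones. Z-LaP Tracker (a DeepLabCut model) quantified each behaviour, averaged over 48 larvae per compound. Values are the compound mean minus the DMSO-vehicle control, in percentage points.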

[2] = test system: Danio rerio larvae (5 dpf); assay: difference in startle response vs DMSO (percentage points); higher = stronger startle than DMSO
Summary of the method: as §1

[3] = test system: Danio rerio larvae (5 dpf); assay: difference in activity during first hour vs DMSO (percentage points); higher = more activity than DMSO
Summary of the method: as §1

[4] = test system: Danio rerio larvae (5 dpf); assay: difference in habituation to acoustic stimuli vs DMSO (percentage points); higher = more habituation than DMSO
Summary of the method: as §1

[5] = test system: Danio rerio larvae (5 dpf); assay: difference in combined optomotor response to red, green and blue moving lines vs DMSO (percentage points); higher = stronger optomotor response than DMSO
Summary of the method: as §1

SMILES | difference in excitability [1] | difference in startle response [2] | difference in activity during first hour [3] | difference in habituation to acoustic stimuli [4] | difference [5]
CC[C@H](C)[C@H](N)C1=N[C@H](C(=O)N[C@@H](CC(C)C)C(=O)N[C@H](CCC(=O)[O-])C(=O)N[C@H](C(=O)N[C@H]2CCCCNC(=O)[C@H](CC(N)=O)NC(=O)[C@@H](CC(=O)[O-])NC(=O)[C@H](Cc3cnc[nH]3)NC(=O)[C@@H](Cc3ccccc3)NC(=O)[C@H]([C@@H](C)CC)NC(=O)[C@@H](CCCN)NC2=O)[C@@H](C)CC)CS1.[Zn+2] [Bacitracin (zinc)] | 20.6 | -4.52 | 30.1 | -11 | -7.98
CC1COc2c(N3CCN(C)CC3)c(F)cc3c(=O)c(C(=O)O)cn1c23 (stereo not given) [Ofloxacin] | 5.76 | 3.75 | 9.1 | -0.318 | 1.41
CN(C)c1cc(NC(=O)CNC(C)(C)C)c(O)c2c1C[C@H]1C[C@H]3[C@H](N(C)C)C(O)=C(C(N)=O)C(=O)[C@@]3(O)C(O)=C1C2=O [Tigecycline] | 18.8 | 1.45 | -22.5 | -5.95 | -3.12
Oc1ccc(C2CNCCc3c2cc(O)c(O)c3Cl)cc1 (stereo not given) [Fenoldopam (mesylate)] | 9.9 | -2.3 | 4.74 | -1.52 | -1.12
CO[C@H]1/C=C/O[C@@]2(C)Oc3c(C)c(O)c4c(c3C2=O)C2=NC3(CCN(CC(C)C)CC3)NC2=C(NC(=O)/C(C)=C\C=C\[C@H](C)[C@H](O)[C@@H](C)[C@@H](O)[C@@H](C)[C@H](OC(C)=O)[C@@H]1C)C4=O [Rifabutin] | 10.6 | -5.26 | 2.31 | 3.31 | 3.55
Nc1nc(=O)n([C@@H]2CS[C@H](CO)O2)cc1F [Emtricitabine] | 1.12 | -4.62 | 11.4 | 4.83 | 7.06
CC(O)C(O)[C@H]1CNc2nc(N)[nH]c(=O)c2N1 (stereo partly drawn) [(6R)-5,6,7,8-tetrahydro-L-Biopterin (hydrochloride)] | 0.358 | -1.51 | -0.551 | 1.85 | 6.59
Nc1ncnc2c1ncn2[C@@H]1O[C@H](CO)[C@@H](O)[C@H]1O [Adenosine] | 1.75 | 6.58 | 10 | -5.11 | 5.99
CC(C)(O)c1ccccc1CC[C@@H](SCC1(CC(=O)O)CC1)c1cccc(/C=C/c2ccc3ccc(Cl)cc3n2)c1 [Montelukast (sodium salt)] | 10.4 | 2.54 | -3.93 | 1.58 | 3.42
C[C@@H]1C[C@H]2[C@@H]3CCC4=CC(=O)C=C[C@]4(C)[C@@]3(F)[C@@H](O)C[C@]2(C)[C@H]1C(=O)CO [Desoximetasone] | 2.03 | 4.16 | -4.98 | 2.48 | 0.705
Nc1ccn([C@@H]2O[C@H](CO)[C@@H](O)C2(F)F)c(=O)n1 [Gemcitabine] | -0.256 | -0.373 | -2.75 | -1.87 | 2.24
NS(=O)(=O)c1cc2c(cc1Cl)N=CNS2(=O)=O [Chlorothiazide] | -0.0236 | -3.29 | 3.22 | 6.65 | -5.74
CNC(=O)c1cc(Oc2ccc(NC(=O)Nc3ccc(Cl)c(C(F)(F)F)c3)cc2)ccn1 [Sorafenib] | 19.5 | -6.25 | -3.15 | -3.01 | -2.71
CC1=NN(c2ccccc2)C(=O)C1 | 2.26 | -0.112 | -1.37 | -1.34 | 4.56
C=CC1=C(C(=O)O)N2C(=O)[C@@H](NC(=O)/C(=N\OCC(=O)O)c3csc(N)n3)[C@H]2SC1 [Cefixime] | -0.725 | -0.605 | 11.6 | 8.39 | 10.8
CC(C)(C(=O)O)c1ccc(C(O)CCCN2CCC(C(O)(c3ccccc3)c3ccccc3)CC2)cc1 (stereo not given) [Fexofenadine (hydrochloride)] | 4.09 | 2.98 | 11.3 | 0.612 | 5.51
CCCN[C@H]1CCc2nc(N)sc2C1 [(S)-Pramipexole (hydrochloride)] | 6.47 | -2.57 | -10.9 | 5.7 | 0.342
NC(=O)C(c1ccccc1)(c1ccccc1)[C@@H]1CCN(CCc2ccc3c(c2)CCO3)C1 [Darifenacin (hydrobromide)] | 15.5 | -9.95 | -4.6 | -3.27 | -6.74
CCC(C)n1ncn(-c2ccc(N3CCN(c4ccc(OCC5COC(Cn6cncn6)(c6ccc(Cl)cc6Cl)O5)cc4)CC3)cc2)c1=O (stereo not given) [Itraconazole] | 15.4 | -0.629 | -2.15 | -5.43 | 4.73
CN(C)CCOC(=O)C(c1ccccc1)C1(O)CCCC1 (stereo not given) [Cyclopentolate (hydrochloride)] | -10.4 | -4.29 | -7.59 | -2.76 | -2.74
OCCOc1ccc(/C(=C(/CCCl)c2ccccc2)c2ccccc2)cc1 [Ospemifene] | 6.62 | -3.99 | -12.6 | -8.31 | -16.5
NS(=O)(=O)c1cc(Cl)c(Cl)c(S(N)(=O)=O)c1 [Dichlorphenamide] | 1.47 | -2.89 | -2.19 | -4.78 | -8.01
CC(=O)OC[C@H]1O[C@@H]([S-])[C@H](OC(C)=O)[C@@H](OC(C)=O)[C@@H]1OC(C)=O.CCP(CC)CC.[Au+] [Auranofin] | 6.43 | -4.17 | 11 | 2.14 | -5.02
COc1ccc(OC)c(C(O)CNC(=O)CN)c1 (stereo not given) [Midodrine (hydrochloride)] | 7.59 | -5.94 | 6.73 | 0.23 | 5.44

SMILES | difference in excitability [1] | difference in startle response [2] | difference in activity during first hour [3] | difference in habituation to acoustic stimuli [4] | difference [5]
COc1ccc(S(=O)(=O)Nc2ccccc2CN(C)C/C=C/c2ccc(Cl)cc2)cc1 [KN-92 (hydrochloride)] | 7.68 | -0.787 | -17.8 | -4.48 | -1.81
Cc1cccc(Nc2ccccc2C(=O)O)c1C [Mefenamic Acid] | 6.54 | -1.5 | -5.95 | -12.8 | -15.5
CC(=O)[C@]1(O)Cc2c(O)c3c(c(O)c2[C@@H](O[C@H]2C[C@H](N)[C@H](O)[C@H](C)O2)C1)C(=O)c1ccccc1C3=O [Idarubicin (hydrochloride)] | 12.5 | -1.2 | -5.02 | 1.34 | -1.01
CCN(CC)C(=O)C1(c2ccccc2)CC1CN (stereo not given) [Milnacipran (hydrochloride)] | 16 | -4.41 | -15.2 | 1.78 | -3.7
C/C=C1\NC(=O)[C@H]2CSSCC/C=C/[C@H](CC(=O)N[C@H](C(C)C)C(=O)N2)OC(=O)[C@H](C(C)C)NC1=O [Romidepsin] | 2.86 | -0.00342 | 21 | 0.496 | 8.55
O=C(O)CCc1nc(-c2ccccc2)c(-c2ccccc2)o1 [Oxaprozin] | 17.9 | -7.37 | 3.28 | -4.84 | -6.06
CCOC(=O)C1=C(COCCN)NC(C)=C(C(=O)OC)C1c1ccccc1Cl (stereo not given) [Amlodipine] | 4.37 | -5.58 | 1.69 | 0.668 | 7.23
COc1ccc2c(O[C@@H]3C[C@H]4C(=O)N[C@]5(C(=O)NS(=O)(=O)C6CC6)C[C@H]5/C=C\CCCCN(C)C(=O)[C@@H]4C3)cc(-c3nc(C(C)C)cs3)nc2c1C [Simeprevir (sodium salt)] | 13.8 | -3.43 | 25.2 | 3.8 | 8.38
Nc1nc(NC2CC2)c2ncn([C@H]3C=C[C@@H](CO)C3)c2n1 [Abacavir (sulfate)] | -1.01 | -0.154 | 7.36 | -0.118 | 5.64
O=c1ccc2ccc(OCCCCN3CCN(c4cccc5sccc45)CC3)cc2[nH]1 [Brexpiprazole] | 13.2 | -1.39 | 25.4 | -17.4 | -9.77
O=C(O)c1cc(-c2ccc(F)cc2F)ccc1O [Diflunisal] | 1.22 | 5.89 | 15.2 | -3.92 | 6.8
CCCC(CCC)C(=O)O [Valproic Acid (sodium salt)] | 1.2 | 1.47 | -1.97 | -8.1 | 3.32
CC(C)(S)[C@@H](N)C(=O)O [Penicillamine] | 1.99 | 3.43 | -11.2 | 6.31 | 4.5
Cc1c(O)cccc1C(=O)N[C@@H](CSc1ccccc1)[C@H](O)CN1C[C@H]2CCCC[C@H]2C[C@H]1C(=O)NC(C)(C)C [Nelfinavir (mesylate)] | 17.7 | 0.499 | -23 | 2.82 | -10.2
CCc1c(C)[nH]c2c1C(=O)C(CN1CCOCC1)CC2 (stereo not given) [Molindone (hydrochloride)] | 4.99 | -3.27 | -7.67 | -1.62 | -2.83
CCCN(CCC)CCc1cccc2c1CC(=O)N2 [Ropinirole (hydrochloride)] | 31.3 | -0.638 | -13.7 | -1.82 | -4.31
C[N+]1(C)[C@@H]2CC[C@H]1C[C@@H](OC(=O)C(O)c1ccccc1)C2 (stereo not given in full) [Methylhomatropine (bromide)] | 5.63 | 0.325 | 2.46 | 1.2 | -3.01
COC(=O)[C@H](c1ccccc1Cl)N1CCc2sccc2C1 (racemic) [(±)-Clopidogrel (hydrochloride)] | 11.3 | 3.2 | -4.36 | -3.13 | 8.08
C[C@@H](O)[C@H]1C(=O)N2C(C(=O)O)=C(S[C@@H]3CN[C@H](CNS(N)(=O)=O)C3)[C@H](C)[C@H]12 [Doripenem (hydrate)] | 0.847 | -3.28 | 18.4 | -1.56 | -1.12
Nc1ccc(S(=O)(=O)Nc2ncccn2)cc1 [Sulfadiazine] | 11.9 | 4.72 | 7.75 | 1.42 | -1.28
C=C(c1ccc(C(=O)O)cc1)c1cc2c(cc1C)C(C)(C)CCC2(C)C [Bexarotene] | 7.21 | 1.4 | -13.5 | -4.93 | -11
CC(C)(CO)c1cc2cc(NC(=O)C3(c4ccc5c(c4)OC(F)(F)O5)CC3)c(F)cc2n1C[C@@H](O)CO | 16.7 | 3.44 | 15.2 | 6.02 | 6.53
O=C1C(O)=C([C@H]2CC[C@H](c3ccc(Cl)cc3)CC2)C(=O)c2ccccc21 [Atovaquone] | -0.794 | -0.517 | -0.977 | -6.16 | -7.53
Cc1cc2nc3c(=O)[nH]c(=O)nc-3n(C[C@H](O)[C@H](O)[C@H](O)COP(=O)(O)O)c2cc1C [Riboflavin 5'-monophosphate (sodium salt hydrate)] | -1.24 | -0.41 | 13.4 | 5.95 | -0.41
